Molecules are shown by their SMILES. Several values for one entry are separate records, joined by “and”; a condition that tells them apart may be missing. Identical values can stand only once. Results filed as inconclusive are left out. Where a structure was tested more than once in an assay, its records may differ in their call. Activity calls are given as the source filed them. Rule for the calls: active = hit-call score of the fitted dose curve at least 0.9, where 1 is the maximum; inconclusive = response in the unintended direction; inactive = score below 0.9.

Sequence of human Constitutive Androstane Receptor (CAR), NR1I3 (gene 9970) (Q14994 whole entry, looked up): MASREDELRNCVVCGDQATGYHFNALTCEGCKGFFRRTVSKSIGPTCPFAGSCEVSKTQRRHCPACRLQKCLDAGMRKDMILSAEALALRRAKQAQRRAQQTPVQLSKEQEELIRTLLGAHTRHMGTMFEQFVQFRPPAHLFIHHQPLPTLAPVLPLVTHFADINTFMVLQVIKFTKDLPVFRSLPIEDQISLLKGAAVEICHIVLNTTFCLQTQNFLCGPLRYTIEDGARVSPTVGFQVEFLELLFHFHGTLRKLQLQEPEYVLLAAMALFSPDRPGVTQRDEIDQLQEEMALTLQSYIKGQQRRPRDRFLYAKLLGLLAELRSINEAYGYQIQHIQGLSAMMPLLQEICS
Sequence of bovine Estrogen Receptor (ER), ESR1 (gene 407238) (P49884 whole entry, looked up): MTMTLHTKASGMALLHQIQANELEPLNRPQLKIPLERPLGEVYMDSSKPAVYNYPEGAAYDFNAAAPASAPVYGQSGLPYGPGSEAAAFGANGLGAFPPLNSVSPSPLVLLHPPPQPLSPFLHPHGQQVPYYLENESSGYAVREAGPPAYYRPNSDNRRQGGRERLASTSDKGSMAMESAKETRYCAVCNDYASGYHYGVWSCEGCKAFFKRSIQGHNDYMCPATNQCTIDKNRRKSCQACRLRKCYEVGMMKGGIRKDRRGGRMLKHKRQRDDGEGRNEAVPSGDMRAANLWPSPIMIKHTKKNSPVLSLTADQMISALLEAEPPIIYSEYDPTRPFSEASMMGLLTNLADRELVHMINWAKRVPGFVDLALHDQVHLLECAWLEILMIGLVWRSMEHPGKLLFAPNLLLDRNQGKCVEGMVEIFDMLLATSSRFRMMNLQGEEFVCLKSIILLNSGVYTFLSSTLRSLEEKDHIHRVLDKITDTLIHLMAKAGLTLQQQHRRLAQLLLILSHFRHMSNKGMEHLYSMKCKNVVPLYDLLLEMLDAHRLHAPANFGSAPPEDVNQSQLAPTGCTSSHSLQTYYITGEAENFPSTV
Sequence of chimpanzee Androgen Receptor (AR), AR (gene 747460) (O97775 whole entry, looked up): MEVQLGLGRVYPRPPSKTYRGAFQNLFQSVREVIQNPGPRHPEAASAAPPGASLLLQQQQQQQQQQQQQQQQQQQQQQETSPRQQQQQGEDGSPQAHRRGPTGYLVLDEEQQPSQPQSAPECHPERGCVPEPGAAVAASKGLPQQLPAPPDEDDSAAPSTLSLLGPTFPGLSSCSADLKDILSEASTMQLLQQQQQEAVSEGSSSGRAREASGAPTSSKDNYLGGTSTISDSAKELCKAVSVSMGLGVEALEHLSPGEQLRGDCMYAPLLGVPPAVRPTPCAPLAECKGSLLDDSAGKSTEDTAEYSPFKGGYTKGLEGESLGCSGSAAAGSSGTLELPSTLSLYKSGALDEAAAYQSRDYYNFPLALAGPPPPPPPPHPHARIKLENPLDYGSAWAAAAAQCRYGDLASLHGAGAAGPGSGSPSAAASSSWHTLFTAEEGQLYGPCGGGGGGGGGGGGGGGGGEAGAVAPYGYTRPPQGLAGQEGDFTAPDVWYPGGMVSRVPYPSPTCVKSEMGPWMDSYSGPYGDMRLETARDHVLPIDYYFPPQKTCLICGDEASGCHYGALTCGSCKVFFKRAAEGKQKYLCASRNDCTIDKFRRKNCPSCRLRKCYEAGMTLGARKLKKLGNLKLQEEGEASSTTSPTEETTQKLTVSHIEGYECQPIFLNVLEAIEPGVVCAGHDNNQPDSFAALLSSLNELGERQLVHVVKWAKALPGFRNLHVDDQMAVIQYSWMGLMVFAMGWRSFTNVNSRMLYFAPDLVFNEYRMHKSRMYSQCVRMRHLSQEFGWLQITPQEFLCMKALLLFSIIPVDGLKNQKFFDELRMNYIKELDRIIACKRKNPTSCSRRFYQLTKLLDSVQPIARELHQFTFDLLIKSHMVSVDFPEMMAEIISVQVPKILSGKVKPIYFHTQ

The target in the first assay is rat Glutamate, MK-801 Agonist Site (GluNMDA_MK801), Grin1 (gene 24408) (UniProt P35439). Put plainly: NVS_LGIC_rGluNMDA_MK801_Agonist: NovaScreen (NVS) Ligand-Gated Ion Channel Assay for rat Glutamate, MK-801 Agonist Site (GluNMDA_MK801) (AID 2283340). In a few lines: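 Radioligand binding at MK-801 site in rat forebrain membranes, 1.5 h incubation, filter-based scintillation counting. Initially 25 uM in duplicate; actives then run in concentration-response up to 50 uM, fitted for gain of signal versus DMSO.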
A word on the AC50: it is the concentration giving half of the maximal activity seen. With `S=C(S)NCCNC(=S)S.[Mn+2].[S-]C([S-])=NCCN=C([S-])[S-].[Zn+2]`, the AC50 was 17.3 µM (active) and 25 µM (active).

In the case of `S=C([S-])NCCNC(=S)[S-].[Mn+2]`, the result was inactive.

Take `C=CCOC(Cn1ccnc1)c1ccc(Cl)cc1Cl` (stereo unspecified): the compound was classed as inactive.

The test system of a further assay is guinea pig Histamine Receptor (H2), gene 100729734. Put plainly: NVS_GPCR_gH2: NovaScreen (NVS) G Protein-Coupled Receptor Assay for guinea pig Histamine Receptor (H2) (AID 2283342). In short, it runs like this:
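Radioligand displacement on guinea pig striatal membranes, 1 h after dosing, filter-based scintillation counting; loss of signal versus DMSO. Single-point screen at 25 uM in duplicate, then concentration-response up to 50 uM.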
Turning to `C=CCOC(Cn1ccnc1)c1ccc(Cl)cc1Cl` (stereo unspecified), the AC50 was 6.78 µM (active).

On to `C[C@]12CC[C@@H]3c4ccc(O)cc4C[C@@H](CCCCCCCCCS(=O)CCCC(F)(F)C(F)(F)F)[C@H]3[C@@H]1CC[C@@H]2O` (stereo partly specified), for which the outcome was inactive.

`COC(=O)c1ccccc1C(=O)O`: the compound was called inactive.

In the next assay the test system is NCBI gene 100848466. Put plainly: NVS_NR_bPR: NovaScreen (NVS) Nuclear Receptor Binding Assay for bovine Progextron Receptor (PR) (AID 2283343).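 For AC50: actives lower bound radioligand signal below DMSO meaning displacement of the label.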 In a few lines:
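Bovine uterine membrane preparation; radioligand displacement read by scintillation counting 18 h after dosing. Primary screen single concentration, 25 uM, in duplicate; actives followed up in concentration series. Signal loss versus DMSO baseline.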
As for `CC(=O)S[C@@H]1CC2=CC(=O)CC[C@]2(C)[C@H]2CC[C@@]3(C)[C@@H](CC[C@@]34CCC(=O)O4)[C@H]12`, the AC50 was 1.53 µM (active).

With `C=CCOC(Cn1ccnc1)c1ccc(Cl)cc1Cl` (stereo unspecified), the AC50 is 13 µM (active).

For `CCNc1nc(N)nc(Cl)n1`, the outcome was inactive.

Regarding `CC(=O)[C@H]1CC[C@H]2[C@@H]3CCC4=CC(=O)CC[C@]4(C)[C@H]3CC[C@]12C`, the half-maximal activity concentration (AC50) is 0.00229 µM (active).

`Cc1nn(C)c(Oc2ccccc2)c1C=NOCc1ccc(C(=O)OC(C)(C)C)cc1`: the AC50 was 11 µM (active).

In the case of `C[C@]12C[C@H](O)[C@H]3[C@@H](CCC4=CC(=O)CC[C@@]43C)[C@@H]1CC[C@@H]2C(=O)CO`, the AC50 was 0.875 µM (active).

For the compound `CCCCOCCOCCOCc1cc2c(cc1CCC)OCO2`, the call was inactive.

On to `c1ccc(Nc2ccccc2)cc1`, for which the outcome was inactive.

Regarding `CCCCC(CC)CN1C(=O)C2C3C=CC(C3)C2C1=O` (stereo unspecified), the compound was classed as inactive.

As for `Oc1ccc(C(c2ccc(O)cc2)C(Cl)(Cl)Cl)cc1`, the AC50 was 3.6 µM (active).

With `C[C@]12CC[C@@H]3c4ccc(O)cc4C[C@@H](CCCCCCCCCS(=O)CCCC(F)(F)C(F)(F)F)[C@H]3[C@@H]1CC[C@@H]2O` (stereo partly specified), the compound was classed as inactive.

On to `C#C[C@]1(O)CC[C@H]2[C@@H]3CCC4=CC(=O)CC[C@@H]4[C@H]3CC[C@@]21CC`, for which the AC50 is 0.00453 µM (active).

Consider `O=C(c1ccc(O)cc1O)c1ccc(O)cc1O`, for which the AC50 was 16.4 µM (active).

`N#CSCSc1nc2ccccc2s1`: the call was inactive.

Turning to `CC(C)(c1ccc(O)cc1)c1ccc(O)cc1`, the AC50 is 10.3 µM (active) and 19.7 µM (active) and 14.7 µM (active).

For the compound `CCCN(CCC)C(=O)SCC`, the outcome was inactive.

In the case of `CC1(C)C(C=C(Cl)Cl)C1C(=O)OCc1cccc(Oc2ccccc2)c1` (stereo unspecified), the compound was classed as inactive.

For `CC(C)CCCCCCc1ccc(O)cc1`, the compound was classed as inactive.

Another assay has as its target human Constitutive Androstane Receptor (CAR), NR1I3 (gene 9970) (UniProt Q14994). Put plainly: NVS_NR_hCAR_Antagonist: NovaScreen (NVS) Nuclear Receptor Binding Assay for human Constitutive Androstane Receptor Antagonism (CAR) (AID 2283344). In short, it runs like this:
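Cell-free TR-FRET binding read 1 h after dosing, antagonist mode; loss of signal versus DMSO baseline. Primary screen in duplicate at a single 25 uM; actives retested in concentration series.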
Consider `C=CCOC(Cn1ccnc1)c1ccc(Cl)cc1Cl` (stereo unspecified), for which the AC50 was 9.8 µM (active).

Regarding `CCOC(=O)[C@H](C)Oc1ccc(Oc2nc3ccc(Cl)cc3o2)cc1`, the AC50 is 0.182 µM (active).

For the compound `CCC(O)=C1C(=O)CC(C(=O)O)CC1=O` (stereo unspecified), the compound was classed as inactive.

As to `CCCCOCCOCCOCc1cc2c(cc1CCC)OCO2`, the result was inactive.

In the case of `CCCCC(CC)CN1C(=O)C2C3C=CC(C3)C2C1=O` (stereo unspecified), the AC50 was 12.3 µM (active).

For `COC(=O)c1ccccc1C(=O)O`, the result was inactive.

In the case of `CC(C)(c1ccc(O)cc1)c1ccc(O)cc1`, the AC50 is 90.5 nM (active) and 367 nM (active).

On to `CCCN(CCC)C(=O)SCC`, for which the compound was classed as inactive.

Turning to `CCCCC(CC)COC(=O)c1ccccc1C(=O)O` (stereo unspecified), the call was inactive.

Turning to `CC1(C)C(C=C(Cl)Cl)C1C(=O)OCc1cccc(Oc2ccccc2)c1` (stereo unspecified), the call was inactive.

Another assay has as its target bovine Estrogen Receptor (ER), ESR1 (gene 407238) (UniProt P49884). Put plainly: NVS_NR_bER: NovaScreen (NVS) Nuclear Receptor Binding Assay for bovine Estrogen Receptor (ER) (AID 2283345).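 Note: actives lower the bound radioligand count which means they displace the ER ligand.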 In a few lines: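 Displacement of a radioligand from estrogen receptor in bovine uterine membrane preparations; scintillation signal taken at 18 hours, DMSO as baseline. Single-concentration duplicates (25 uM) preceded concentration-response follow-up of actives.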
Turning to `CC(=O)S[C@@H]1CC2=CC(=O)CC[C@]2(C)[C@H]2CC[C@@]3(C)[C@@H](CC[C@@]34CCC(=O)O4)[C@H]12`, the outcome was inactive.

`CC(=O)[C@H]1CC[C@H]2[C@@H]3CCC4=CC(=O)CC[C@]4(C)[C@H]3CC[C@]12C`: the AC50 was 12.4 µM (active) and the call was inactive.

For the compound `Cc1nn(C)c(Oc2ccccc2)c1C=NOCc1ccc(C(=O)OC(C)(C)C)cc1`, the call was inactive.

On to `C[C@]12C[C@H](O)[C@H]3[C@@H](CCC4=CC(=O)CC[C@@]43C)[C@@H]1CC[C@@H]2C(=O)CO`, for which the compound was called inactive.

For `CCCCC(CC)CN1C(=O)C2C3C=CC(C3)C2C1=O` (stereo unspecified), the result was inactive.

For the compound `C[C@]12CC[C@@H]3c4ccc(O)cc4C[C@@H](CCCCCCCCCS(=O)CCCC(F)(F)C(F)(F)F)[C@H]3[C@@H]1CC[C@@H]2O` (stereo partly specified), the result was inactive.

As for `C#C[C@]1(O)CC[C@H]2[C@@H]3CCC4=CC(=O)CC[C@@H]4[C@H]3CC[C@@]21CC`, the concentration at half-maximal activity (AC50) is 6.85 µM (active) and the outcome was inactive.

As to `CC(C)(c1ccc(O)cc1)c1ccc(O)cc1`, the outcome was inactive.

For the compound `CC1(C)C(C=C(Cl)Cl)C1C(=O)OCc1cccc(Oc2ccccc2)c1` (stereo unspecified), the outcome was inactive.

Consider `CC(C)CCCCCCc1ccc(O)cc1`, for which the AC50 is 16.7 µM (active) [middle of 4 runs].

The target in a further assay is chimpanzee Androgen Receptor (AR), AR (gene 747460) (UniProt O97775). Put plainly: NVS_NR_cAR: NovaScreen (NVS) Nuclear Receptor Binding Assay for chimpanzee Androgen Receptor (AR) (AID 2283346).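 Note: radioligand displacement from AR measured by scintillation counting in a cell-free assay; a loss of bound radioligand signal versus DMSO counts as binding.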 In a few lines:
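Radioligand binding to chimpanzee AR expressed in Sf9/Sf21 cells, cell-free, measured 72 h after dosing by lysate-based scintillation counting. Loss of signal vs DMSO; initial duplicate screen at 25 uM, actives retested in concentration series.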
As for `S=C(S)NCCNC(=S)S.[Mn+2].[S-]C([S-])=NCCN=C([S-])[S-].[Zn+2]`, the AC50 was 12.5 µM (active).

Consider `CC(=O)S[C@@H]1CC2=CC(=O)CC[C@]2(C)[C@H]2CC[C@@]3(C)[C@@H](CC[C@@]34CCC(=O)O4)[C@H]12`, for which the AC50 is 6.35 nM (active) and 29.2 nM (active).

`C=CCOC(Cn1ccnc1)c1ccc(Cl)cc1Cl` (stereo unspecified): the AC50 was 9.9 µM (active).

With `C[C@]12C[C@H](O)[C@H]3[C@@H](CCC4=CC(=O)CC[C@@]43C)[C@@H]1CC[C@@H]2C(=O)CO`, the half-maximal activity concentration (AC50) was 4.56 µM (active).

For the compound `Oc1ccc(C(c2ccc(O)cc2)C(Cl)(Cl)Cl)cc1`, the concentration at half-maximal activity (AC50) was 6.15 µM (active).

Turning to `C[C@]12CC[C@@H]3c4ccc(O)cc4C[C@@H](CCCCCCCCCS(=O)CCCC(F)(F)C(F)(F)F)[C@H]3[C@@H]1CC[C@@H]2O` (stereo partly specified), the AC50 is 15.5 µM (active) and the compound was called inactive.

Take `C#C[C@]1(O)CC[C@H]2[C@@H]3CCC4=CC(=O)CC[C@@H]4[C@H]3CC[C@@]21CC`: the AC50 is 2.29 nM (active) and 5.63 nM (active).

Turning to `O=C(c1ccc(O)cc1O)c1ccc(O)cc1O`, the half-maximal activity concentration (AC50) was 2.73 µM (active).

On to `CC(C)(c1ccc(O)cc1)c1ccc(O)cc1`, for which the AC50 was 16.5 µM (active) and 17.8 µM (active) and 25.4 µM (active).

For the origin of these results see PubChem BioAssay (EPA / NIEHS).
